Here are results for 6 compounds from PubChem BioAssay.

Several values for one entry are separate records, joined by “and”; a condition that tells them apart may be missing. Equal values may be shown once. Records with an inconclusive call do not appear. Activity calls are given as the source filed them. Cut-off read from the data, not from the text of the source, unless noted: active = inhibition above about 80%; inactive = the rest.

A short description of assay [1]: viability loss in pontine glioma line – cell-based, SU-DIPG-XIII, MIPE4.0, CellTiter-Glo, qHTS, dose response (AID 1347061; cut-off not given, nearly all actives have AC50 up to about 37 µM;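 note: cells exposed to compound for 48 hours before readout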). As to conditions: CellTiter-Glo ATP luminescence. In general terms: ATP-based viability assays read luminescence as a measure of living cells.
Assay [2] is described as follows: viability loss in pontine glioma line – cell-based, SU-DIPG-XIII, MIPE5.0, CellTiter-Glo, qHTS, dose response (AID 1347064; cut-off not given, nearly all actives have AC50 up to about 23 µM;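 note: cells exposed to compound for 48 hours before the viability read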). The note with it: CellTiter-Glo ATP luminescence.
Assay [3] in a line: viability loss in pontine glioma line – cell-based, SU-DIPG-XXV, MIPE5.0, CellTiter-Glo, qHTS, dose response (AID 1347065; cut-off not given, nearly all actives have AC50 up to about 26 µM;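 note: cells exposed to compound for 48 hours before ATP readout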). As to conditions: CellTiter-Glo ATP luminescence.
Assay [4] is described as follows: growth inhibition of DIPG cells – cell-based, MIPE4.0 library, CellTiter-Glo luminescence, qHTS (AID 1347066; cut-off not given, nearly all actives have AC50 up to about 30 µM;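 note: cells exposed to compound for 48 hours before readout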). The note with it: SU-DIPG-VI viability, CellTiter-Glo ATP luminescence.
Assay [5] can be described thus: growth inhibition of DIPG cells – cell-based, MIPE5.0 library, qHTS (AID 1347068; cut-off not given, nearly all actives have IC50 up to about 30 µM;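 for IC50: cells exposed to compound for 48 hours before viability readout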). The note with it: SU-DIPG-XXV viability.
Assay [6] can be described thus: viability loss in pontine glioma line – cell-based, SU-DIPG-IV, MIPE4.0, CellTiter-Glo, qHTS, dose response (AID 1347063; cut-off not given, nearly all actives have AC50 up to about 30 µM;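 note: compound exposure lasted 48 hours before the viability readout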). The note with it: CellTiter-Glo ATP luminescence.
A short description of assay [7]: compounds altering HSF1 focus formation in cells – imaging, Selleck Cancer Library (AID 1347162; in the data active = plate-normalised HSF1 focus index below about 0.46). The note with it: human cells, HSF1 nuclear foci imaging, at 10 µM; SSMD: measured here: HSF1 foci SSMD mean; cell count: measured here: cell number; plate-normalised HSF1 focus index: stronger effect = lower value.
Assay [8] in a line: JHH-DIPG-1 glioma cell viability, MIPE5.0 library, CellTiter-Glo luminescence, qHTS (AID 1347067; cut-off not given, nearly all actives have AC50 up to about 26 µM;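 note: cells exposed to compound for 48 hours before readout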). The note with it: JHH-DIPG-1 glioma viability, CellTiter-Glo ATP luminescence.
A short description of assay [9]: viability loss with induced miR-34 in A549 – imaging, A549 dox-inducible miR-34, nuclei and caspase counts, primary screen (AID 1347080;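 active = compounds whose cell count with miR-34 switched on is under 0.7 times the count with it off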). The note with it: A549 miR-34 inducible, Hoechst nuclei count, 48 h.
Assay [10] in a line: growth inhibition, single agent or in combination, cell-based, chromothripsis tumors, cisplatin or BGB combos (AID 1671449).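 Note: cells exposed for 96 hours; 0% = vehicle DMSO and 100% = killing by high DMSO.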 The note with it: LFS_MB_P medulloblastoma cells.
The nature of assay [11]: growth inhibition, single agent and combos, cell-based, chromothripsis tumors, cisplatin or BGB combos (AID 1671450).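 Note: cells exposed to compound for four days; 0% = vehicle DMSO and 100% = cell killing by high DMSO.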 As to conditions: HDN33 neuroblastoma cells, stronger effect = higher value.
A short description of assay [12]: growth inhibition, single agents and combos, ICB984, cell-based, cisplatin or BGB combos, synergistic combos for chromothripsis tumors (AID 1671451; call rule not given here;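 note: cells exposed for 96 hours before readout; 0% = vehicle DMSO and 100% = killing by high DMSO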). The note with it: ICB984 medulloblastoma cells, drug combinations, stronger effect = higher value.
A short description of assay [13]: growth inhibition, single agents and combos, HTB85, cell-based, BGB or cisplatin IC20 combos, synergistic combos for chromothripsis tumors (AID 1671453).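 Note: cells exposed for 96 hours before readout; 0% = vehicle DMSO and 100% = high DMSO killing control.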 The note with it: HTB85 osteosarcoma cells, drug combinations, stronger effect = higher value.
Assay [14] can be described thus: growth inhibition, MDA-MB-436, cell-based, BGB or cisplatin combos, synergistic combos for chromothripsis tumors (AID 1671458; call rule not given here;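 note: cells exposed for 96 hours; 0% = vehicle DMSO and 100% = killing by high DMSO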). The note with it: MDA-MB-436 breast carcinoma growth inhibition, drug combinations, stronger effect = higher value.
Assay [15] is described as follows: BT084 cell growth, single and combined drugs, ICGC_MB145, cisplatin and BGB IC40 combos (AID 1671461).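 Note: cells exposed to drugs for 96 hours; 0% = vehicle DMSO and 100% = high DMSO full killing control.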 The note with it: BT084 medulloblastoma cells, drug combinations, stronger effect = higher value.
A short description of assay [16]: RCMB18 cell growth, single agent and combined, cisplatin and BGB IC40 combos (AID 1671462).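 Note: cells exposed to compound for four days.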 As to conditions: RCMB18 medulloblastoma cells, stronger effect = higher value.
Assay [17] can be described thus: CRL1545 cell growth, single agent and combined, cisplatin and BGB IC20 combos (AID 1671464).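 Note: cells exposed to compound for 96 hours before readout; 0% = vehicle DMSO and 100% = high DMSO killing control.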 The note with it: CRL1545 osteosarcoma cells, stronger effect = higher value.
Assay [18] can be described thus: MELAS cybrid and Rieske KO viability enhancers – cell-based, MELAS cybrids, Rieske KO mouse fibroblasts, CellTiter-Glo, primary screen (AID 1508586;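 active = mean z-score across replicates of 1.96 or higher in either the MELAS or the Rieske mutant cell line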;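 note: z relative to plate mean and SD of compound and empty wells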). As to conditions: low glucose.
The mark [19] stands for this setting: stronger effect = lower value, cell number ratio, induced over uninduced.
Where [20] appears, read: measured here: relative caspase fold change +Dox/-Dox.
Where [21] appears, read: measured here: total cells with miR-34 induction, stronger effect = lower value.
Where [22] appears, read: measured here: total cells without miR-34 induction.
Setting [23] is: measured here: with BGB IC20 combination, at 0.5 µM.
Setting [24] is: measured here: with cisplatin IC20 combination, at 0.5 µM.

By AC50 is commonly meant the concentration at which the activity in the assay is half-maximal. Broadly, the IC50 is the midpoint of a concentration-inhibition curve. Regarding `CN(C[C@@H]1COCCO1)S(=O)(=O)Nc1ccc2ccc3ncc(-c4cnn(C)c4)cc3c(=O)c2c1`, the AC50 in [1] was 2.64 µM (active); in [2], 2.63 µM (active); in [3], 2.09 µM (active). Moreover, the call in [4] was inactive. Moreover, the IC50 in assay [5] is 3.32 µM (active).

Consider `COc1cccc2c1CCCC2CCCN1CCN(C2CCCCC2)CC1` (stereo not drawn), for which, in assay [1], the call was inactive. In addition, the AC50 in assay [6] is 18.7 µM (active). Moreover, in assay [7], the SSMD is -2.1, the cell count stood at 5730 and the plate-normalised HSF1 focus index is 0.878 (inactive).

The inhibition is the relative decrease from the control value, in per cent. Take `CC(C)(C)OC(=O)Nc1ccc(-c2cc(C(=O)NCCCCCCC(=O)NO)no2)cc1`: the AC50 in assay [1] is 13.2 µM (active); in assay [6], 2.64 µM (active); in [2] it was 1.86 µM (active); in [3], 2.95 µM (active); in assay [8] it was 3.72 µM (active). Further, the fold change in [9] (setting [19]) is 1.08 (inactive); in [9] (setting [20]) it was 1.18. Moreover, the cell count in assay [9] (setting [21]) turned out to be 3170; in assay [9] (setting [22]), 2940; in assay [7], 7020. The SSMD in [7] was -0.325. The plate-normalised HSF1 focus index in [7] was 0.983 (inactive). Moreover, the inhibition in [10] (at 0.5 µM, stronger effect = higher value) is -18.3% (inactive) and -10.4% (inactive); in assay [10] (measured here: combination with BGB IC20, at 0.005 µM) it was -24.2% and -11.2%; in assay [10] (measured here: combination with BGB IC40, at 0.005 µM), -24.3% and -8.96%; in assay [10] (measured here: combination with BGB IC40, at 0.05 µM), -25.1% and 5.48%; in assay [10] (measured here: combination with cisplatin, at 0.5 µM, stronger effect = higher value), -19.2% and 23.7%; in assay [10] (measured here: combination with cisplatin, at 5 µM, stronger effect = higher value) it was 70% and 74.7%. The inhibition was 75.4% and 95.4% in assay [11] (BGB combo, at 5 µM); -11.6% (inactive) and 3.28% (inactive) in [11] (at 0.5 µM); 84.3% and 99.1% in [11] (cisplatin combo, at 5 µM); -23% and -2.22% in [11] (setting [23]); 1.12% and 13.2% in [11] (setting [24]); 86.2% and 98% in [11] (single agent, at 5 µM). Also, the inhibition was -9.7% and -9.21% in [12] (BGB IC20 combo, at 0.005 µM); -27.3% and -46% in assay [12] (BGB IC40 combo, at 0.005 µM); 38.6% and 39.7% in assay [12] (BGB IC40 combo, at 0.05 µM); -16.4% (inactive) and -21.9% (inactive) in [12] (at 0.5 µM); 35.7% and 37.3% in assay [12] (cisplatin combo, at 0.05 µM); -28% and -20.5% in [12] (cisplatin combo, at 0.5 µM). The inhibition in [12] (cisplatin combo, at 5 µM) is -41.9% and -70.6%; in [12] (measured here: 5 uM single agent, at 5 µM), -17.6% and -12.3%; in [13] (at 0.5 µM), -17.8% (inactive) and -4.69% (inactive); in assay [13] (measured here: with BGB IC20, at 0.5 µM), -25.7% and -17.1%; in assay [13] (measured here: with BGB IC20, at 5 µM), 49.9% and 86.7%; in assay [13] (measured here: with cisplatin IC20, at 0.5 µM) it was -5.92% and 8.08%. Besides, the inhibition was 62.7% and 92.5% in [13] (measured here: with cisplatin IC20, at 5 µM); 77.5% and 87.2% in assay [13] (single agent, at 5 µM); -5.18% (inactive) and -14.7% (inactive) in [14] (at 0.5 µM); -6.05% and -29.4% in assay [14] (measured here: BGB combination, at 0.5 µM); 54.7% and 62.5% in assay [14] (measured here: BGB combination, at 5 µM); -18.7% and -11.1% in assay [14] (measured here: cisplatin combination, at 0.5 µM). The inhibition in [14] (measured here: cisplatin combination, at 5 µM) is 56.9% and 63%; in assay [15] (at 0.5 µM), 9.8% (inactive) and 2.37% (inactive); in assay [15] (cisplatin combination, at 0.5 µM) it was 8.11% and 13.2%; in assay [15] (cisplatin combination, at 5 µM) it was 29.8% and 83.8%; in assay [15] (measured here: BGB IC40 combination 0.05 uM, at 0.05 µM), -31% and -31.3%; in assay [15] (single agent, at 5 µM) it was 33.2% and 32%. For the same compound, the inhibition in assay [16] (at 0.5 µM) is -13.3% (inactive) and 2% (inactive); in [16] (cisplatin combo, at 5 µM), 55.6% and 86.3%; in [16] (measured here: BGB IC40 combination, at 0.05 µM), 43.9% and -7.68%; in [16] (measured here: combination with cisplatin, at 0.5 µM), -24.8% and 36.6%; in [16] (single agent, at 5 µM), 42.9% and 30.3%; in assay [17] (at 0.5 µM) it was 51.1% (inactive) and 53.4% (inactive). Besides, the inhibition in assay [17] (setting [23]) is 34.6% and 54.1%; in assay [17] (setting [24]), 58.7% and 53.1%; in assay [17] (single agent, at 0.05 µM), -13.9% and 7.41%; in assay [17] (single agent, at 5 µM), 94% and 95%.

Take `CN(C)c1nc(Cc2ccc(NC(=O)c3ccc4ccccc4c3)cc2)nc(Cl)c1CC(=O)O`: the compound was called inactive in [1] and in assay [4].

As for `CCOC(=O)C1=C(C)NC2=C(C(=O)CC(C)(C)C2)C1c1ccc(-c2ccccc2)cc1` (stereo not drawn), the call in assay [1] and in assay [5] was inactive. Besides, the AC50 in assay [6] was 14.8 µM (active); in assay [3], 23.5 µM (active).

In the case of `O=c1cc(-c2ccc(O)c(O)c2)oc2cc(O)cc(O)c12`, the call in assay [1], in assay [6] and in [4] was inactive. The fold change in assay [9] (setting [19]) is 0.817 (inactive) and 1 (inactive) and 0.947 (inactive); in assay [9] (setting [20]) it was 1.18 and 0.969 and 1.11. Moreover, the cell count in [9] (setting [21]) is 7040 and 6030 and 8740; in assay [9] (setting [22]) it was 8620 and 6020 and 9220. Further, the z-score in assay [18] (MELAS cybrid survival, CellTiter-Glo 48 h, stronger effect = higher value) is -0.397 (inactive) and 1.32 (inactive); in assay [18] (Rieske KO mouse fibroblast survival, CellTiter-Glo 72 h), -0.97 and -0.213.
